# Experimental data: PubChem BioAssay AID463173 (ICCB-Longwood Screening Facility, Harvard Medical School, 2010)
# The campaign covered roughly 52,000 compounds. About 4,300 (8.3%) were called active. What follows is part of a selection rich in actives, with near analogues and random picks from the rest. Values without a mark were called inactive. Rule as the data show it: active = survival mostly below about 52% (no sharp cut-off); inactive = mostly above about 56%.
# Test system: DeltatarO mutant
# Assay: growth inhibition of S. aureus wild type versus tarO mutant, primary screen, teichoic acid synthesis inhibitors, RN4220, OD600 (AID 463173)
# Settings: OD600, 18 h, active compounds read low, screened at 18.75 µg/mL (by protocol)
row,SMILES,survival
1,CCOC(=O)c1sc2ccccc2c1S(=O)(=O)N1CCN(c2cc(C)ccc2C)CC1,100%
2,COc1cccc(-c2cc(C(=O)Nc3cc(C)nn3-c3ccccc3)no2)c1,74%
3,O=C(CCc1ccccc1)NC1CC(=O)N(c2ccccc2)C1 (stereo not given),94%
4,CSc1nc2sc3c(c2c(=O)n1-c1ccc(C)cc1)CCCC3,39% (active)
5,CCOC(=O)c1ccc(NC2=CC(c3ccc(O)c(OCC)c3)N(c3ccc(C(=O)OCC)cc3)C2=O)cc1 (stereo not given),59%
6,Cn1c(C(=O)NCc2cccc(Cl)c2)cc2oc3ccccc3c21,85%
7,Cc1ccc2onc(CC(=O)N3CCN(c4ccc(F)cc4)CC3)c2c1,41% (active)
8,Nc1nonc1-c1nc2ccccc2n1Cc1c(Cl)cccc1Cl,50%
9,COc1ccc(NC(=O)CSc2nccn2Cc2ccco2)cc1OC,73%
10,CCOc1ccc(NC(=O)CSc2c3c(nc4ccccc24)CCCC3)cc1,88%
11,Cc1ccc(NC(=O)Cn2c(=O)n(CCCCC(=O)NCCc3ccccc3)c(=O)c3ccccc32)c(C)c1,84%
12,CCOC(=O)c1cccc(NC(=O)N2CC=C(c3c[nH]c4ccccc34)CC2)c1,83%
13,CCc1ccc(CNC(=O)c2cc3c(s2)-c2ccccc2OC3)cc1,61%
14,O=C(Cn1c(=O)c2cccn2c2ccc(F)cc21)N1CCN(c2ccccc2F)CC1,56%
15,Cc1nnsc1C(=O)Oc1ccc(C(C)C)cc1,89%
16,CCn1c(=NC(=O)c2ccc3c(c2)OCCO3)sc2c(C)ccc(OC)c21,120%
17,Cc1cccc(NC(=O)c2cc(S(=O)(=O)N3CCc4ccccc43)ccc2F)c1C,65%
18,Cn1nnc2c(N3CCN(c4ccccc4F)CC3)ncnc21,83%
19,O=C(N/N=C/c1ccco1)C1CN(S(=O)(=O)c2ccccc2)CCN1S(=O)(=O)c1ccccc1 (stereo not given),1% (active)
20,COc1ccc(OC)c(CCNC(=O)c2sc3nc4n(c(=O)c3c2C)CCCC4)c1,80%
21,CC(CNC(=O)CCCn1c(=O)c2cccn2c2ccc(F)cc21)c1ccccc1 (stereo not given),35% (active)
22,COc1ccc(-c2ccc(CCC(=O)O)n2CC(=O)Nc2cccc(C(F)(F)F)c2)cc1,54% (active)
23,CC(C)Nc1ccc(-c2nc(-c3ccncc3)no2)cc1[N+](=O)[O-],79%
24,Cc1ccc(CCNC(=O)c2cc(-c3ccc(Cl)cc3)n[nH]2)cc1,69%
25,CC(NC(=O)Nc1cc(Cl)ccc1Cl)c1c(-n2cccc2)sc2c1CCCC2 (stereo not given),72%

row,SMILES,survival
1,COc1ccc(C2Nc3ccccc3-c3nnc(SC)nc3O2)cc1C (stereo not given),67%
2,CCOC(=O)CCc1c(C)nc2c(-c3ccccc3)c(C)[nH]n2c1=O,87%
3,CCOc1ccc(-c2cc(NC(=O)Nc3cccc(C(C)=O)c3)c(C(=O)OC)s2)cc1,53%
4,Cc1c(NC(=O)c2cc([N+](=O)[O-])ccc2N2CCOCC2)cccc1-c1nc2ccccc2o1,50%
5,CCN(C(=O)Cn1cc(C(=O)c2ccc(F)cc2)c(=O)c2ccc(C)nc21)c1cccc(C)c1,71%
6,Cc1ccc(-c2nc3ncccc3o2)cc1NC(=O)c1ccc(-c2cccc(Cl)c2C)o1,56%
7,CCOC(=O)CCC(=O)Nc1nnc2n1CCS2,66%
8,CCCN1C(=O)C(Cc2nc3ccccc3c(=O)n2-c2cccc(C)c2)c2ccccc21 (stereo not given),36% (active)
9,CCN1CCC(N(Cc2ccc3c(c2)OCO3)C(=O)Nc2cccc(C)c2C)CC1,94%
10,O=S(=O)(c1ccccc1)c1nc(-c2ccccc2Cl)oc1N1CCCCCC1,27% (active)
11,COc1ccc(C)cc1N(CC(=O)N1CCC(C)CC1)S(=O)(=O)c1ccc(C)cc1,55% (active)
12,CCOc1ccc(NC(=O)NCc2cccn2Cc2ccccc2)cc1,72%
13,Cc1cc(C)cc(NC(=O)c2cc(S(=O)(=O)N3CCCC3)ccc2F)c1,92%
14,CCOc1ccc(NC(=O)c2c(NCc3cccs3)sc3c2CCC(C)C3)cc1 (stereo not given),129%
15,Cc1ccc(NC(=O)CSc2nc(=O)n(Cc3cccnc3)c3c2CCC3)cc1F,67%
16,NNC(=O)C1CCN(S(=O)(=O)c2ccccc2N)CC1,95%
17,Cc1cc(C)c2oc(-c3ccc(NC(=O)c4cc(Br)ccc4Cl)cc3)nc2c1,89%
18,COc1ccccc1C(=O)Nc1ccc(C(=O)OCc2cc(=O)n3nc(C4CC4)sc3n2)cc1,72%
19,CCc1ccc(N2CC(C)Cn3c2nc2c3c(=O)n(CC(=O)O)c(=O)n2C)cc1 (stereo not given),77%
20,COc1cccc(CN2C(=O)c3ccccc3Sc3ccc(C(=O)NCc4ccccc4)cc32)c1,80%
21,COc1ccccc1-c1nc(SCC(=O)Nc2ccc(C)c(C)c2)n[nH]1,43% (active)
22,O=C(O)CSc1nc2ccccc2nc1N1CCCCC1,56%
23,CCCCN(C)C(=O)CN1C(=O)c2cccnc2Oc2ccc(Cl)cc21,89%
24,Cc1nc2cc(-c3ccccc3)nn2c(C)c1CCC(=O)N1CCN(c2ccccc2)CC1,56%
25,Cc1ccc(Cl)cc1NC(=O)C(C)n1nc(-c2ccccc2)ccc1=O (stereo not given),20% (active)
